Test results taken from PubChem BioAssay (EPA / NIEHS).
The source holds several records for some structures; these can differ, active in one and inactive in another. Calls of active or inactive are those of the source. The calls were made as follows: active = hit-call score of the fitted dose curve at least 0.9, where 1 is the maximum; inactive = score below 0.9.

Assay: BSK_SAg_Proliferation: Cell Proliferation Assessment in the BioMAP Diversity Plus: SAg Assay (AID 2283095);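 also: relative cell number as total protein by SRB absorbance in sub-confluent culture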
Conditions: primary human HUVEC with PBMC
Method in brief: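 A human primary co-culture of umbilical vein endothelium and blood mononuclear cells receives compound; relative cell number is quantified at 96 h by SRB staining and 560 nm absorbance, with DMSO-referenced bidirectional curve fitting.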

| SMILES | AC50 | outcome |
| --- | --- | --- |
| C[C@@H]1C[C@@H]([C@H](O)CC2CC(=O)NC(=O)C2)C(=O)[C@@H](C)C1 | 3.82 µM (active) | – |
| CCOP(=S)(OCC)Oc1ccc(S(C)=O)cc1 (stereo not given) | – | inactive |
| CCOC(=O)/C=C(C)/C=C/C[C@@H](C)CCCC(C)C | 31.5 µM (active) | – |
| CCN1CCC2(CC1)COc1cc3c(cc12)N(C(=O)c1ccc(-c2ccc(-c4nnc(C)o4)cc2C)cc1)CC3 | 6.95 µM (active) | – |
| O=Cc1cccc(Oc2ccccc2)c1 | – | inactive |
| O=C(O)C(F)(F)C(F)(F)C(F)(F)C(F)(F)C(F)(F)C(F)(F)C(F)(F)C(F)(F)C(F)(F)C(F)(F)F | 32.8 µM (active) | inactive |
| ClC1=C(Cl)[C@]2(Cl)[C@H]3[C@H]([C@H]4C=C[C@H]3C4)[C@@]1(Cl)C2(Cl)Cl | 20 µM (active) | – |
| Cc1ccccc1N | – | inactive |
| COc1cc(-c2ccc(N)c(OC)c2)ccc1N | 11.8 µM (active) | inactive |
| ClC(Cl)=C(Cl)C(Cl)=C(Cl)Cl | 31.7 µM (active) | – |
| NC(=S)Nc1ccccc1 | – | inactive |
| O=C(O)C(Cl)(Cl)Cl | – | inactive |
| O=c1[nH]c(=O)[nH]c(=O)[nH]1 | – | inactive |
| O=[N+]([O-])c1ccc2c3c(cccc13)CC2 | – | inactive |
| C[C@]12CCC(=O)C[C@@H]1CC[C@@H]1[C@@H]2CC[C@]2(C)[C@@H](O)CC[C@@H]12 | – | inactive |
| BrCCBr | – | inactive |
| ClCC(Cl)CCl | – | inactive |
| CC(C)(c1ccccc1)c1ccc(O)c(C(C)(C)c2ccccc2)c1 | 6 µM (active) | – |
| CCNc1nc(NC(C)(C)C)nc(SC)n1 | – | inactive |

| SMILES | AC50 | outcome |
| --- | --- | --- |
| C(=NC1CCCCC1)=NC1CCCCC1 | 0.499 µM (active) | – |
| CC1(C)Cc2cccc(O)c2O1 | – | inactive |
| O=C(O)C(F)(F)C(F)(F)C(F)(F)C(F)(F)C(F)(F)C(F)(F)F | – | inactive |
| C=C(C)C(=O)[O][Sn]([CH2]CCC)([CH2]CCC)[CH2]CCC | 0.188 µM (active) | – |
| CC(C)CCCCCCOC(=O)c1ccccc1C(=O)OCCCCCCC(C)C | – | inactive |
| Nc1ccc(-c2ccc(N)c(Cl)c2)cc1Cl | – | inactive |
| CN(C)N=O | – | inactive |
| CC(=O)OC(c1ccccc1)C(Cl)(Cl)Cl (stereo not given) | – | inactive |
| CCC(C)(C)c1ccc(O)c(C(C)(C)CC)c1 | 7.43 µM (active) | – |
| COP(=S)(OC)Oc1ccc(S(=O)(=O)N(C)C)cc1 | – | inactive |
| CCOP(=S)(OCC)SCCS(=O)(=O)CC | – | inactive |
| Oc1c(I)cc(I)cc1I | 31.9 µM (active) | – |
| Nc1ncc([N+](=O)[O-])s1 | – | inactive |
| O=C(O)CCC(F)(C(F)(F)F)C(F)(F)F | – | inactive |
| COC(=O)c1sccc1S(=O)(=O)NC(=O)Nc1nc(C)nc(OC)n1 | – | inactive |
| CCSC(C)CC1CC(=O)C(C(CC)=NOC/C=C/Cl)=C(O)C1 (stereo not given) | – | inactive |
| COC(=O)Cc1ccccc1 | – | inactive |
| COP(=S)(OC)Oc1cc(Cl)c(Cl)cc1Cl | – | inactive |
| CC(C)(OO)c1ccccc1 | – | inactive |
